The list is not random: actives were taken first. Their share in the collection is about 1.8%.
PI5P4K alpha inh: inhibitors of human PI5P4K alpha; P48426; PI5P4Kalpha enzyme, ADP-Glo luminescence, 60 min; stronger effect = lower value; max response, %; 330,000 compounds, 1.2% hits; AID 652105; active = max response of -50% or lower; inconclusive = between -30% and -50%; inactive = -30% or higher; note: value at the top dose of about 77 µM
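Reactions run in 0.038 M HEPES pH 7.4, 0.28 mM EGTA, 0.1% CHAPS and 5% DMSO, with PI5P4Kalpha, substrate, compound and 5 microM ATP final, one hour at room temperature. Readout is ADP-Glo luminescence.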
pAkt inh: inhibitors of Akt phosphorylation; Neuro2A IGF-stimulated pAkt S473 HTRF, 20 min; stronger effect = lower value; activity change, % for hits at 50 µM; 360,000 compounds, 0.32% hits; in the data active = activity change below about -80%; inconclusive = mostly about -51% to -80%
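Neuro2A cells in DMEM with 0.5% FBS, overnight at 37 deg C, given compound at single 50 µM final, then IGF (6 nM final) for 20 min at 37 deg C. Lysed; phospho-Akt Ser473 by HTRF after 24 h, 665/615 ratio.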
CtBP-E1A inh: blocks the CtBP interaction with E1A; AlphaScreen GST-E1A/His-CtBP binding, 1536-well; stronger effect = lower value; activity change, % (concentration not given with the values); 340,000 compounds, 0.49% hits; AID 651724
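Homogeneous bead-based format: GST-tagged E1A captured on glutathione donor beads, His-tagged CtBP on nickel acceptor beads; compounds precede bead addition by 2 h at 37 °C.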
Six1-Eya2 inh: Six1/Eya2 interaction inhibition | Q15475+O00167 | 360,000 compounds, 0.56% hits | activity change, % (concentration not given with the values) | AID 651725 | AlphaScreen GST-Six1/His-Eya2 binding, biochemical; stronger effect = lower value
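Compounds are tested against tagged Six1 and Eya2 proteins bridged by glutathione donor and nickel acceptor beads; after a one-hour incubation at 37 °C without light, AlphaScreen emission is recorded.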
PI4K2A inh: PI4K2A (human) kinase inhibition; activity change, negative = inhibition, % at 76.9 µM; 420,000 compounds, 0.13% hits; Q9BTU6; purified PI4K2A, ADP-Glo luminescence, 1 h; stronger effect = lower value; in the data active = activity change below about -50%; inconclusive = mostly about -30% to -49%
Target sequence (Q9BTU6 whole entry, looked up): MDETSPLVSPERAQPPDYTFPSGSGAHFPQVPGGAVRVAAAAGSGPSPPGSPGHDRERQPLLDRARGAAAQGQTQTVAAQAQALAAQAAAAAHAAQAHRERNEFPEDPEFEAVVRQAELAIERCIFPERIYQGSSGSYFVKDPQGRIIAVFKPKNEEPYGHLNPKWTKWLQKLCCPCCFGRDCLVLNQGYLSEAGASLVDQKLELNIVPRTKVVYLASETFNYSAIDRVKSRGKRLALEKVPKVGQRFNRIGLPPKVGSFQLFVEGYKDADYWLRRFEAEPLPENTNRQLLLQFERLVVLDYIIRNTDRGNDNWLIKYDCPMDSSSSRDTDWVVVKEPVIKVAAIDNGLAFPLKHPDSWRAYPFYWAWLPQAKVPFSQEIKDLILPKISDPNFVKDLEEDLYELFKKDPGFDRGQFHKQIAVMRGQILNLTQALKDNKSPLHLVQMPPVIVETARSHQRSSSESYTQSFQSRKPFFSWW
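PI4K2A activity was measured by ADP-Glo luminescence: enzyme (4 ug/mL stock) and phosphatidylinositol (1.2 mM stock) in Tris pH 7.5/MgCl2/EGTA/Triton X-100 buffer were reacted with ATP (300 microM stock) for one hour at ambient temperature.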
Each line names hits and unclear results; the compound was inactive in the other large screens. Cut-off read from the data, not from the text of the source, unless noted: active = activity change below about -65%; inconclusive = mostly about -30% to -63%; inactive = weaker than that.

O=C(NN=Cc1ccc(O)cc1O)c1ccccc1NS(=O)(=O)c1cccs1	CtBP-E1A inh -80, Six1-Eya2 inh inconclusive
Cc1cccc(N=C2NC(=O)/C(=C/c3cccnc3)S2)c1C	none (no result: CtBP-E1A inh)
O=C(NCc1cccnc1)Nc1ccc2c(c1)OCO2	none
Cc1ccc(CNC(=O)COc2ccc(C)nc2[N+](=O)[O-])cc1	none
COc1cc(C=NNc2ccc(S(=O)(=O)Nc3ccccc3C(=O)O)cc2[N+](=O)[O-])ccc1O	PI5P4K alpha inh -69, Six1-Eya2 inh inconclusive (no result: CtBP-E1A inh)
COC(CNC(=O)c1cc(-c2ccncc2)nc2ccc(S(=O)(=O)N3CCOCC3)cc12)OC	none (no result: CtBP-E1A inh)
OC(CN1C2=NCCCN2c2ccccc21)c1ccc2c(c1)OCO2 (stereo unspecified)	pAkt inh -101%
c1ccc(-c2nc(NCCCn3ccnc3)c3oc4ccccc4c3n2)cc1	CtBP-E1A inh -68, Six1-Eya2 inh inconclusive (no result: PI5P4K alpha inh)
Oc1ccc(CNc2ccccc2Cl)c2cccnc12	none (no result: PI5P4K alpha inh, pAkt inh, CtBP-E1A inh, Six1-Eya2 inh)
COC(=O)c1c(SCC(=O)NC2CCCCC2)[nH]c2ccccc2c1=O	PI5P4K alpha inh -67.8 (no result: CtBP-E1A inh)
CCCCC#Cc1ccccc1CC(=O)Nc1ccccc1	none
Cc1ccc(S(=O)(=O)Nc2cccc(-c3ccc(N4CCCCCC4)nn3)c2)c(C)c1	none
O=C(Cc1ccccc1)N/N=C/c1cc(Br)cc(Br)c1O	PI5P4K alpha inh -57, Six1-Eya2 inh inconclusive
Cc1cc(/C=C2/C(=N)N3C(c4ccccc4)=CSC3=NC2=O)c(C)n1-c1ccccc1	PI5P4K alpha inh inconclusive
COc1cccc(/C=N/NC(=O)c2c(-c3ccccc3)noc2C)c1OC	none
COc1cc(NC(=O)C2CCN(S(=O)(=O)c3ccc(N4CCCC4=O)cc3)CC2)cc(OC)c1	CtBP-E1A inh inconclusive, Six1-Eya2 inh inconclusive
CCc1ccc(C(=O)COC(=O)CNC(=O)CNS(=O)(=O)c2ccccc2)cc1	none
CC1CN(C(=O)CCN2C(=O)c3ccccc3C2=O)CC(C)O1 (stereo unspecified)	pAkt inh -116.7%
O=c1cc(-c2ccccc2)oc2cc(O)c(O)c(O)c12	PI5P4K alpha inh -74
CC1CCc2sc(-c3n[nH]c(=S)o3)cc2C1 (stereo unspecified)	PI5P4K alpha inh -68
C/C=C/c1ccc(OCCNCc2ccccc2)c(OC)c1	none
COCc1cc(C)nc(OCC(=O)N/N=C/c2ccco2)c1C#N	none
Cc1csc(N=Cc2ccc([N+](=O)[O-])o2)n1	PI5P4K alpha inh -82, Six1-Eya2 inh inconclusive, PI4K2A inh inconclusive
Cc1ccc(C(=O)CSc2nc3cccnc3n2C)cc1	pAkt inh -106%
C=CCn1c(CSCc2ccc(Cl)cc2Cl)nnc1SCC(=O)Nc1ccc(C(=O)O)cc1	PI5P4K alpha inh -74
O=c1[nH]n2c(=O)c3c([nH]c2c1N=Nc1cccc(Cl)c1)CCC3	PI5P4K alpha inh -58, Six1-Eya2 inh inconclusive
O=C(O)c1ccc(CN2C(=O)c3ccc(C(=O)O)cc3C2=O)cc1	PI5P4K alpha inh -58.0
CCNC(=O)c1cnc2sc(N3CCCCCC3)nn2c1=O	none (no result: PI5P4K alpha inh, pAkt inh, CtBP-E1A inh, Six1-Eya2 inh)
CCCCSc1n[nH]c(=S)c2nc[nH]c12	PI5P4K alpha inh -63
CN(C)S(=O)(=O)c1cccc(NC(=S)NNC(=O)c2cc3ccccc3cc2O)c1	PI5P4K alpha inh -60.4, CtBP-E1A inh inconclusive, Six1-Eya2 inh inconclusive
CC(Oc1ccccc1Cl)C(=O)Nc1ccc(S(=O)(=O)N2CCN(C)CC2)cc1 (stereo unspecified)	PI5P4K alpha inh -67, PI4K2A inh inconclusive
Cc1cc(N(C)N)nc(NC(=O)NS(=O)(=O)c2ccccc2Cl)n1	CtBP-E1A inh -94.0, Six1-Eya2 inh -74.1
COC(=O)c1cc(NC(=O)CSc2nc(C)cc(=O)[nH]2)cc(C(=O)OC)c1	pAkt inh -105.8% (no result: PI5P4K alpha inh)
O=C(Nc1ccc([N+](=O)[O-])cc1)C(=O)Nc1cccc(C(=O)O)c1	PI5P4K alpha inh -60
Cc1ccc(/C(=N/Nc2nc3ccccc3s2)C2=C(O)c3ccccc3C2=O)cc1	PI5P4K alpha inh -80.8
O=C(Cn1ncc2c3ccccc3n(Cc3ccccc3)c2c1=O)NCCCN1CCCC1=O	none
O=C(N/N=C/C(Cl)=C\c1ccccc1)c1ccco1	CtBP-E1A inh -77
CC(OCC(O)CN1CCN(S(=O)(=O)c2ccc(Cl)cc2)CC1)c1ccc(Cl)cc1 (stereo unspecified)	none
Cc1nnc(N/N=C/c2ccc([N+](=O)[O-])cc2)n1N	CtBP-E1A inh inconclusive, Six1-Eya2 inh -68
COc1cccc(/C=N/NC(=O)c2c(-c3ccccc3)noc2C)c1O	CtBP-E1A inh -91, Six1-Eya2 inh -90
O=c1c2c(-c3ccccc3)csc2nc2c3ccccc3c(NCCN3CCOCC3)nn12	CtBP-E1A inh -88.1, Six1-Eya2 inh -82.4
Cc1ccc(C(NC(=O)c2ccccc2)C(Cl)Cl)cc1 (stereo unspecified)	none
COc1ccc(C(=O)COC(=O)c2cccs2)cc1	PI4K2A inh inconclusive (no result: CtBP-E1A inh)
CN1CCN(C(=O)CCN2C(=O)c3ccccc3C2=O)CC1	none
Cc1cccc(NC(=O)c2oc3ccccc3c2NC(=O)Cc2coc3ccc(C(C)C)cc23)c1	none (no result: PI5P4K alpha inh, pAkt inh, CtBP-E1A inh, Six1-Eya2 inh)
O=C(CCN1C(=O)c2ccccc2C1=O)NC1=NCCS1	pAkt inh -112%
NC(CCc1ccccc1)c1csc(Nc2ccccn2)n1 (stereo unspecified)	CtBP-E1A inh -83, Six1-Eya2 inh -73
N#C/C(=C/c1ccc(-c2cccc([N+](=O)[O-])c2)o1)C(=O)Nc1nc(-c2cccs2)cs1	PI5P4K alpha inh -61.7
Cc1ccc(S(=O)(=O)N2CCOCC2)cc1C(=O)O	none (no result: PI5P4K alpha inh)
CSc1ncccc1C(=O)N1CCN(S(=O)(=O)c2cc(C)ccc2C)CC1	none
COc1ccc(-c2nc(CS(=O)CC(=O)NCc3ccccc3OC)c(C)o2)cc1 (stereo unspecified)	none (no result: PI5P4K alpha inh, pAkt inh, CtBP-E1A inh, Six1-Eya2 inh)
CC1=C(C(=O)OCc2ccccc2)C(c2ccc([N+](=O)[O-])cc2)NC(=O)N1CCCC(=O)O (stereo unspecified)	PI5P4K alpha inh -68
Cn1c(=Nc2ccccc2)sc2ccccc21	none (no result: PI5P4K alpha inh, pAkt inh)
Cn1nc(C(=O)Nc2ccc3c(c2)OCO3)c2ccccc2c1=O	CtBP-E1A inh -85.9, Six1-Eya2 inh inconclusive
CC(C)(C)NC(=O)C(c1ccc(Cl)cc1)N(Cc1ccco1)C(=O)CCl (stereo unspecified)	none
CCc1ccc(-c2ccc(SCC(=O)NC3CCCC3)nn2)cc1	none
COc1ccccc1NC(=O)c1cc2c(CO)cnc(C)c2oc1=Nc1cc(OC)c(OC)c(OC)c1	none
Cn1c(SCC(=O)c2ccccc2)nc2cccnc21	none
COCCN(C(=O)COC(=O)CCc1ccc(OC)cc1)c1c(N)n(Cc2ccccc2)c(=O)[nH]c1=O	none
CCCCOC(=O)CCc1nc2ccccc2[nH]c1=O	none
CSc1nc(N(CCO)CCO)c2sc3nc(-c4ccco4)c4c(c3c2n1)CCC4	PI5P4K alpha inh -88.9, CtBP-E1A inh inconclusive, Six1-Eya2 inh inconclusive, PI4K2A inh -56.3
CCCOc1ccc2cc(-c3ccccn3)c(=O)oc2c1	PI5P4K alpha inh inconclusive, PI4K2A inh -61
Nc1nnc(SCc2ccccc2)n1-c1ccccc1	none
